IL-1B inflam inh: inflammasome signaling inhibition, IL-1 beta readout; THP-1 LPS/ATP IL-1B secretion, AlphaLISA, 16 h; hits give low values; activity change, % at 57.5 µM; AID 743279; 360,000 tested, 4.7% active; in the data active means activity change below about -50%; inconclusive means mostly about -30% to -49%
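Secreted IL-1B measured by AlphaLISA bead assay after 16 h compound exposure of THP-1 cells; compounds (final up to 57.5 uM) added 1 h before LPS (250 ng/mL) and ATP (1.25 mM) stimulation; lower signal means less secretion.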
ELG1 DNA repair: ELG1-dependent DNA repair inhibition | HEK293T ELG1-luciferase reporter, luminescence, 16 h; DNA damage induced by 5-fluorouridine | Potency, µM (titrated, usually from 46.1 µM), for the others: at the highest dose activity change, negative = inhibition, usual class: inhibitors | 330,000 tested, 2.3% active | AID 504467; further: potency means the concentration at half of the fitted maximal effect; nearly all actives have a fitted effect of over 55% in size
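Step one: seed 2,000 cells per well. Step two: pin-transfer compound or DMSO alongside 5-fluorouridine. Step three: incubate 16 hr, 37 °C, 5% CO2. Step four: add ONE-Glo, wait 30 min, read luminescence.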
VP16 counter: Gal4-VP16 reporter inhibition counter-screen; Drosophila S2 Gal4-VP16 UAS-luciferase, luminescence, 20 h; Potency, µM (highest dose often 53.6 µM), for the others: at the top dose activity, negative = inhibition, usual class: inhibitors; 310,000 tested, 3.5% active; AID 2546;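 further: Gal4-VP16 expression switched on by copper sulfate through the metallothionein promoter; potency means the concentration at half of the fitted maximal effect; nearly all actives have a fitted effect of over 50% in size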
RORg inh: inhibitors of mouse ROR gamma transcriptional activity | P51450 | Drosophila S2 Gal4-RORgamma UAS-luciferase reporter, 20 h | Potency, µM (series often up to 53.6 µM), without a hit: at the top dose activity change, negative = inhibition, most hits filed as inhibitors | 310,000 tested, 5.4% active | AID 2551; further: potency means the concentration at half of the fitted maximal effect; nearly all actives have a fitted effect of over 60% in size
Target sequence (P51450 whole entry, looked up, the tested form may be a part): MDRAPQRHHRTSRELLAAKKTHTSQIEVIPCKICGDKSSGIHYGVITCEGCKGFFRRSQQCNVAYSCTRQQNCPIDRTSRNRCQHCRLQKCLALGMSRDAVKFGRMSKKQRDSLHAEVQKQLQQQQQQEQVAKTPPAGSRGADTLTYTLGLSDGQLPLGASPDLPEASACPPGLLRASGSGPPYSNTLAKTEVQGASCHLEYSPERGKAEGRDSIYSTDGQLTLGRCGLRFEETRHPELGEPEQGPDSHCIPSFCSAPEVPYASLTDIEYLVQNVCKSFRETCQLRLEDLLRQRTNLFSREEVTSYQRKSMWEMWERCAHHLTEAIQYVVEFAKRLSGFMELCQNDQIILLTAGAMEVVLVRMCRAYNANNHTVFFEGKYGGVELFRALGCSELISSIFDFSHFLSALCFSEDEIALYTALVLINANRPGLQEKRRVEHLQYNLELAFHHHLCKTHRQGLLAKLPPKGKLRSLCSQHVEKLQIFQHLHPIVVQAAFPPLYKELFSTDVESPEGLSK
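Drosophila Schneider cells stably carrying a metallothionein-driven Gal4 DBD–ROR gamma fusion and a UAS-Photinus luciferase reporter were exposed to compound for 1 hr, then induced with copper sulfate (700 uM final) for 20 hr at ambient temperature before luminescence reading.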
DT40 TDP1 no CPT: qHTS for Inhibitors of human tyrosyl-DNA phosphodiesterase 1 (TDP1): qHTS in cells in absence of CPT | DT40 Tdp1-/- hTDP1 cells, no CPT, ATP luminescence, 48 h | Potency, µM (doses to about 46.2 µM), inactives show at the highest dose activity change, negative = growth inhibition, most hits filed as inhibitors | 420,000 tested, 15% active; further: potency means the concentration at half of the fitted maximal effect; nearly all actives have a fitted effect of over 55% in size
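Growth kinetics read by CellTiter-Glo luminescence after ≥48 hr at 37 °C. Cells: DT40 Tdp1-/- stably carrying human TDP1, 400 per well, compound exposure in the absence of CPT (DMSO vehicle).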
DT40 TDP1 CPT: DT40-hTDP1 cell growth loss with CPT | chicken DT40 Tdp1-/-;hTDP1 cells + 20 nM CPT, ATP luminescence, 48 h | Potency, µM (doses to about 46.2 µM), inactives show top-dose activity change, negative = growth inhibition, most hits filed as inhibitors | 420,000 tested, 12% active | AID 686979; further: potency means the concentration at half of the fitted maximal effect; nearly all actives have a fitted effect of over 55% in size
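Chicken DT40 Tdp1-/- cells complemented with human TDP1, 400 cells/well, exposed to compounds plus 20 nM camptothecin for at least 48 h at 37 C; viability read as ATP content by CellTiter-Glo luminescence.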
Numbers without * were called inactive; ? = inconclusive; . = no result given; ! = not active in a repeat; [ ] = remark or other dose. Compounds with a hit are over-represented: about 21% of the library has one in this group of screens. Unless noted, the call rests on the fitted dose curve; in most records, active means well fitted curve in the direction sought with a large enough effect; inconclusive means small, poorly fitted or top-dose-only effect, or another doubt; inactive means no such curve, though single readings can be large; an effect the other way counts as inactive or inconclusive. On the % scale 0 is the no-effect control and ±100 the full control effect.

SMILES	IL-1B inflam inh	ELG1 DNA repair	VP16 counter	RORg inh	DT40 TDP1 no CPT	DT40 TDP1 CPT
C[C@@]12CCC3C(CCC4=CC(=O)CC[C@]43C)C1CCC2O (stereo partly specified)	.	.	-6.9%	9.6%	16.4µM*	?
Cc1cc(/C=C/c2ccnc3ccccc23)ccc1N(CCCl)CCCl	.	.	.	.	25.1µM*	?
CCc1nc2ccccc2c(=O)n1-c1ccc2ccccc2c1	12.0	-3.9%	-2.4%	10.1%	?	?
C#CCCC[C@@H]1OC(=O)CNC(=O)C([C@@H](C)CC)NC(=O)[C@@H]2CCCN2C(=O)C([C@@H](C)CC)OC(=O)[C@H](Cc2ccccc2)N(C)C(=O)[C@H](C(C)C)NC(=O)C1(C)C (stereo partly specified)	-14.3	.	.	.	20.6µM*	13µM*
Cc1c(C(=O)c2cccc3ccccc23)c2cccc3c2n1[C@H](CN1CCOCC1)CO3	-27.3	.	-12.2%	?	4.61µM*!	2.91µM*!
COC(=O)C1=C(c2ccc(F)cc2OCc2ccccc2)C[C@@H]2CC[C@H]1N2C(=O)NCc1cccc(C(F)(F)F)c1	-59.3*	?	.	.	18.4µM*	?
COc1ccc(C2NCc3ccccc3-n3cccc32)cc1 (stereo unspecified)	?	-17.2%	-3.4%	-14.4%	?	?
Cc1cccc(C)c1NC(=O)CN(C)CC(=O)Nc1ccc(C#N)c(Cl)c1	0.0	?	?	?	13µM*	18.4µM*
CCOc1ccc(Cn2c(=O)oc3ccc(C)cc32)cc1OC	-11.9	?	-14.3%	36.3%	?	?
C(=C/c1ccccc1)/CN1CCN(CCOC(c2ccccc2)c2ccccc2)CC1	.	.	?	?	11.9µM*	6.68µM*
N[C@@H](Cc1cc(I)c(O)c(I)c1)C(=O)O	27.3	14.1%	-21.4%	12.5%	?	-11.7%
C[C@]12CC[C@@H](O)C[C@H]1CC[C@@H]1[C@@H]2CC[C@]2(C)C(=O)CC[C@@H]12	-14.1	-0.6%	.	.	?	?
c1ccc(C(OCCN2CCNCC2)c2ccccc2)cc1	-13.4	-2.0%	10.2%	-6.1%	-24.5%	-24.9%
COC(=O)C1=C(c2ccc(C(C)=O)cc2)C[C@@H]2CC[C@H]1N2C(=O)N1CCC(O)(c2ccc(Cl)cc2)CC1	-15.9	?	.	.	9.2µM*	16.4µM*
FC(F)=C(F)CCSc1ncn[nH]1	0.0	4.5%	-9.6%[10 µM]	4.9%	6.2%	2.2%
Nc1cc(C(=O)Nc2ccccc2F)ccc1N1CC2CC(C1)c1cccc(=O)n1C2 (stereo unspecified)	24.2	.	.	.	?	?
Cn1c(O)c(Cc2ccc(OCc3ccccc3)cc2)c(=O)n(C)c1=O	7.1	?	-10.0%	-1.4%	-23.4%	-18.2%
CN1C(=O)NC(=O)[C@]2(Cc3ccccc3N3CCN(c4ccccc4)CC32)C1=O (stereo partly specified)	0.2	?	13.0%	?	?	?
CCOC(=O)[C@]12Cc3ccccc3[C@H]1N(C)C(=O)c1cc(OC)ccc12	-116.1*	.	.	.	14.6µM*	23.1µM*
CC1=C(N2CC2)C(=O)C(CO)=C(N2CC2)C1=O	-99.4*	.	.	.	0.0291µM*	0.0259µM*
Cc1ccccc1C(=O)N1Cc2cnnn2-c2ccccc2C1C#N (stereo unspecified)	11.6	.	.	.	-19.7%	-8.5%
COc1ccc(NC(=O)N(C)C[C@H]2Oc3c(NS(=O)(=O)c4ccc(F)cc4)cccc3C(=O)N([C@H](C)CO)C[C@@H]2C)cc1	0.0	?	.	.	2.2%	4.6%
COC(=O)C1=C(c2ccccc2OCc2ccccc2)C[C@@H]2CC[C@H]1N2C(=O)NCCOc1ccc(OC)cc1	0.0	?	.	.	?	?
COc1cccc(CC(=O)N2CCN(Cc3cccc(Cl)c3)CC2)c1	-29.0	-5.6%	10.1%	26.9%	?	-23.2%
CCCCn1c(=O)c(C(=O)NCc2ccccc2OC)c(O)c2ccccc21	0.0	-15.0%	?	?	?	?
SMILES	IL-1B inflam inh	ELG1 DNA repair	VP16 counter	RORg inh	DT40 TDP1 no CPT	DT40 TDP1 CPT
C[C@]12CCC3C(CC[C@H]4C[C@H](O)CC[C@]34C)C1[C@@H](O)[C@@H](O)[C@@H]2O (stereo partly specified)	6.3	14.3%	.	.	-9.3%	10.7%
C[C@@H]1CO1	.	.	-13.5%	2.1%	.	.
COc1ccc(CN2Cc3cc(-c4ccccc4)ccc3-n3nncc3C2)cc1	-27.9	.	.	.	?	?
O=C(N/N=C/c1ccccc1OC(=O)N1CCOCC1)c1cccs1	126.0	4.1%	12.6µM*	2.51µM*	4.61µM*	4.11µM*
COc1cc2c(c(OC)c1OC)-c1ccc(OC)c(=O)cc1[C@@H](NC(C)=O)CC2	68.6	?	-8.9%	-27.2%	0.188µM*!	0.0164µM*
CCCCOC1NC(=O)NC(=O)C1(F)C(=O)OCC (stereo unspecified)	23.8	.	.	.	?	?
COc1ccc(S(=O)(=O)N(C)C[C@H]2OCCCC[C@@H](C)Oc3ccc(N(C)C)cc3C(=O)N([C@H](C)CO)C[C@@H]2C)cc1	-24.1	.	.	.	23.1µM*	?
C[C@@H]1CN([C@@H](C)CO)C(=O)CCCn2cc(nn2)CO[C@H]1CN(C)C(=O)Oc1ccc2ccccc2c1	20.8	.	.	.	-22.5%	-19.7%
[O-][N+](=Nc1ccccc1)c1ccccc1	.	.	12.8%	32.9%	?	?
CC(=O)NNc1ccccc1	.	.	-5.6%	-12.4%	.	.
CCCCCn1c(=O)c(C(=O)Nc2nc3ccccc3[nH]2)c(O)c2ccccc21	14.7	?	5.2%	-4.2%	5.17µM*	2.91µM*
O=C1NC(=O)C2(Cc3ccccc3N3CCCC32)C(=O)N1c1ccc(Cl)cc1 (stereo unspecified)	18.4	7.0%	7.8%	-1.8%	?	?
COc1ccc(-n2c(/C=C/c3ccc(O)c(OC)c3)nc3ccccc3c2=O)cc1	-66.9*	?	4.7%	24.2%	25.9µM*	20.6µM*
CCCCNC(=O)CN1C(=O)CN=C(c2ccccc2)c2ccccc21	-9.1	8.6%	-0.9%	-14.7%	?	-25.3%
CC(NCc1ccccc1Cl)C(O)c1ccccc1 (stereo unspecified)	-11.0	21.4%	-12.6%	12.3%	-15.2%	-26.4%
CCCc1nc2ccccc2c(=O)n1-c1ccc(OC)cc1	11.0	-28.7%	3.2%	1.9%	23.1µM*	?
COc1cccc(C(O)c2nc(-c3ccncc3)cs2)c1 (stereo unspecified)	13.3	.	.	.	9.2µM*	23.1µM*
CC(=NCCN1CCOCC1)c1c(O)n(Cc2ccccc2)c(=O)[nH]c1=O	-6.1	12.7%	-11.9%	42.0%	-1.4%	-0.7%
